According to PubChem BioAssay (NCATS):

These compounds were tested against Glucocorticoid receptor (Homo sapiens) (UniProt P04150) (assay: GR-GFP Redistribution (AID 450)). Conditions: U2OS GR-GFP nuclear translocation, laser cytometry, 2 h; series mostly up to 20.6 µM;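 active = compounds whose dose series gives a full or clear partial fitted curve of increased nuclear translocation; inconclusive = weak partial curve or effect only at the top dose; inactive = no dose-dependent translocation response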.
Chain of Glucocorticoid receptor (Homo sapiens) (P04150 whole entry, looked up): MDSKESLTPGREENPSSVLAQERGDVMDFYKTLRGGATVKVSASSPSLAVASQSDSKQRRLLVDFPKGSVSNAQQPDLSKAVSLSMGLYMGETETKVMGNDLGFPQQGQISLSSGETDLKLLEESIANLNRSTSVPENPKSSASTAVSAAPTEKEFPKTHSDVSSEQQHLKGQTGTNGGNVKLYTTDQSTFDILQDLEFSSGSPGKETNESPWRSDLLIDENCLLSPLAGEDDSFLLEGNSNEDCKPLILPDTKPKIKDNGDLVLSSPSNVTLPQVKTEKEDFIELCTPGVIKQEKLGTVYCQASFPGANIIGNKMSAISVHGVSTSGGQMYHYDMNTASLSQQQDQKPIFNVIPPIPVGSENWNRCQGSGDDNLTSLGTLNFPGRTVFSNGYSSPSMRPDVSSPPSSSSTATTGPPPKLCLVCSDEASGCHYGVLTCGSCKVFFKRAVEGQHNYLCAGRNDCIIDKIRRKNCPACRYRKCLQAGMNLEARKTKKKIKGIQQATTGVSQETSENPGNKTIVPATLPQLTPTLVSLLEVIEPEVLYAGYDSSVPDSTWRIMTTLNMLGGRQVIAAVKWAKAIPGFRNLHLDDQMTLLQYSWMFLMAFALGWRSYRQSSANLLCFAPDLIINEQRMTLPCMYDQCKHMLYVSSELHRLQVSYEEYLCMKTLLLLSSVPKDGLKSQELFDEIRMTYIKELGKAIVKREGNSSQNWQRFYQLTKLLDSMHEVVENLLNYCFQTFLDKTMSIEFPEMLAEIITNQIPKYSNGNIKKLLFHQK
Potency is the fitted concentration of half-maximal effect.

Potency, inactive:
O=C(C1=C(O)C(=O)N(CCCN2CCOCC2)C1c1ccccn1)c1cccs1 (stereo not given) > 20.6 µM
OC(CNCCCN1CCCCC1)COc1ccccc1 (stereo not given) > 20.6 µM
COc1cc(C)nc(Oc2ccc(OCCOc3ccc(C)cc3)nn2)n1 > 20.6 µM
COC(=O)C(NC(C)=O)(Nc1ccccn1)C(F)(F)F (stereo not given) > 20.6 µM
O=C1c2ccccc2S(=O)(=O)N1CC(O)COc1ccc(Cl)cc1 (stereo not given) > 20.6 µM
O=P(Cc1nnco1)(c1ccccc1)c1ccccc1 > 20.6 µM
CCOC(=O)c1cnc(SC2CC(=O)N(c3cccc(OC)c3)C2=O)nc1N (stereo not given) > 20.6 µM
COC(=O)CSc1nc(C)c(C(C)=O)cc1C#N > 20.6 µM
CCCCC1CC1C(=O)Nc1ccc(OC)c(OC)c1 (stereo not given) > 20.6 µM
CCC(NC(=O)Nc1ccc(O)cc1)(C(F)(F)F)C(F)(F)F > 20.6 µM
CCCCCC(=O)N1CC2(CC)CN(C(=O)CCCCC)CC(CC)(C1)C2=O > 20.6 µM
CC1(C)CC(=O)C2=C(C1)OC(N)=C(C#N)[C@@]21C(=O)N(CC(N)=O)c2ccccc21 > 20.6 µM
CCOC(=O)c1[nH]c2cc3c(cc2c1NC(=O)CN1CCC2(CC1)OCCO2)OCO3 > 20.6 µM
CCN(CC)CCn1c(O)c(N=O)c2ccccc21 > 20.6 µM
Cc1ccc(OCC(=O)N(C)CCc2ccccn2)cc1 > 20.6 µM
Cc1cc(NCC2CCCO2)n2c(nc3ccccc32)c1C#N (stereo not given) > 20.6 µM
COc1ccc2[nH]c(C)c(C(=O)CN3CCc4cc(OC)c(OC)cc4C3)c2c1 > 20.6 µM
COc1cc(=O)n2c(-c3ccccc3)csc2n1 > 20.6 µM
Cc1nc(SCC(=O)Nc2ccc3c(c2)OCO3)c(C#N)c2c1CCCC2 > 20.6 µM
Cc1cc(C)n(CC(=O)n2nc(C)cc2C)n1 > 20.6 µM
CCOc1ccc(CCNC(=O)C(O)c2ccccc2)cc1 (stereo not given) > 20.6 µM
COC(=O)[C@@H](N)Cc1ccc(O)cc1 > 20.6 µM
O=C(O)CN(c1ccccc1)C1SC(=O)NC1=O (stereo not given) > 20.6 µM
O=C(OCC#CCSc1nnc(-c2ccccc2)o1)c1cccs1 > 20.6 µM
NC(=O)C1CCN(C2OC(=O)c3ccccc32)CC1 (stereo not given) > 20.6 µM
O=C(CCCN1C(=O)c2ccccc2C1=O)N1CCC(c2ccccc2)C1 (stereo not given) > 20.6 µM
Cc1ccc(C(C)C)c(OCCNc2nc3c(c(=O)n(C)c(=O)n3C)n2C)c1 > 20.6 µM
CCSc1nc(O)c(C2OC(=O)c3c2ccc(OC)c3OC)c(=O)n1-c1ccccc1 (stereo not given) > 20.6 µM
COC(=O)CSc1nc(C)c(Oc2ccccc2)c(=O)[nH]1 > 20.6 µM
O=C(c1cccc2ccccc12)N1CCC(N2CCN(c3ccccc3)CC2)CC1 > 20.6 µM
Fc1ccc(C2C3=C(Nc4ncnn42)c2ccccc2OC3c2ccncc2)cc1 (stereo not given) > 20.6 µM
CC(=O)[C@H]1[C@@H]2C(=O)N(c3cccc(Cl)c3)C(=O)[C@@H]2[C@H]2c3ccccc3C=CN21 > 20.6 µM
O=C(OCCN1CCOCC1)c1ccc(OCCN2CCOCC2)cc1 > 20.6 µM
Cn1c(=O)n(C)c2cc(C(=O)c3ccccc3)ccc21 > 20.6 µM
CN(C)CCCN(CCCNC(=O)/C=N/O)Cc1ccccc1 > 20.6 µM
CN(C)C(=O)COn1c(SCC(=O)N(C)C)nc2ccccc2c1=O > 20.6 µM
COc1cccc(C2/C(=C(/O)c3cnn(-c4ccccc4)c3C)C(=O)C(=O)N2CCN(C)C)c1OC (stereo not given) > 20.6 µM
CC1CN(C2CCN(S(=O)(=O)Cc3ccccc3)CC2)CC(C)O1 (stereo not given) > 20.6 µM
COc1cccc(C=NCCNC(=O)c2nonc2N)c1O > 20.6 µM
CCOC(=O)C1=C(N)N2C(=O)CSC2=C(C(=O)OC)C1 > 20.6 µM
